TIM10 inh – inhibits growth of TIM10 yeast strain; inhibition, % at 10 µM; AID 463195; actives 1.4% (n = 330,000); S. cerevisiae TIM10 strain growth, BacTiter-Glo luminescence, 24 h;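 active = inhibition of 40% or more at the single tested concentration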;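 also: wild-type TIM10 isogenic control strain grown at permissive 25 °C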
PfHsp90 set2 – inhibits growth of yeast expressing Plasmodium falciparum Hsp90; AID 504621; inhibition, % at 9.4 µM; actives 0.32% (n = 310,000); S. cerevisiae expressing PfHsp90, BacTiter-Glo ATP, 48 h; yeast lacking PDR1 and PDR3 efflux regulators;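 active = every replicate shows inhibition above about 80%, whatever the replicate mean, limit read from the data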;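 also: 0% = DMSO neutral controls and 100% = 20 µM radicicol positive controls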
NALP3 yeast inh – blocks the NALP3 inflammasome reconstituted in yeast; AID 2825; Yeast reconstituted NLRP3/ASC/caspase-1, beta-gal luminescence, 24 h; inhibition, % at 10 µM; actives 0.39% (n = 330,000);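 active = inhibition of 50% or more; inactive = inhibition below 50%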;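 also: plate controls were induced DMSO wells for no effect and uninduced yeast grown without galactose for full effect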
tim10-1 inh – growth inhibitors of tim10-1 mutant yeast. S. cerevisiae tim10-1 ts strain growth, BacTiter-Glo, 24 h. inhibition, % at 20 µM. actives 2.2% (n = 330,000);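 active = inhibition of at least 40%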;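 also: mutant grown at 25 °C; 0% = DMSO wells with yeast and 100% = wells holding no yeast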
tim23-1 inh – inhibits growth of tim23-1 mutant yeast; S. cerevisiae tim23-1 growth, BacTiter-Glo luminescence, 24 h; inhibition, % at 20 µM; actives 1.3% (n = 330,000); AID 463212;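 active = growth inhibition of the mutant yeast at or above 50%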;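 also: temperature-sensitive mutant grown at 25 °C; plate controls were DMSO-treated mutant yeast for no effect and medium wells lacking yeast for full effect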
NALP1 inh – inhibitors of NALP1 inflammasome in yeast. S. cerevisiae NALP1/ASC/caspase-1 growth, X-gal OD620, 72 h. inhibition, % at 10 µM. actives 0.61% (n = 280,000); in the data active = inhibition mostly above about 24%, no sharp cut-off; inactive = mostly below about 32%
TIM10 conf – TIM10 yeast growth inhibition, confirmed; shares compounds with TIM10 inh; S. cerevisiae tim10 strain growth, BacTiter-Glo luminescence, 24 h; inhibition, % at 10 µM; actives 63% (n = 4,600);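 active = inhibition of yeast growth at or above a set limit in either of two replicates at 10 µM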;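 also: this counterscreen used the strain with wild-type TIM10; 0% = yeast with DMSO and 100% = medium wells lacking yeast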
* marks the source's active call; other numbers are inactive results. Sampled rows, rich in hits. Any-hit rate of the full collection: about 4.1%.

`CC(OC(=O)C1=COCCO1)C(=O)Nc1ccc(Cl)cn1` (stereo not given) gave TIM10 inh 5, PfHsp90 set2 25, NALP3 yeast inh 15, tim10-1 inh -5 and tim23-1 inh -1.
Screening CC(C)CCNC(=O)c1ccc(C2SCC(=O)N2Cc2ccco2)cc1 (stereo not given) returned TIM10 inh 54*, PfHsp90 set2 5, NALP3 yeast inh 11, tim10-1 inh 26, tim23-1 inh 6, NALP1 inh 1 and TIM10 conf 2.
`COc1ccc(NC(=O)c2ccccc2C)cc1` gave TIM10 inh 85*, PfHsp90 set2 32, NALP3 yeast inh 11, tim10-1 inh -1, tim23-1 inh 3, NALP1 inh 20 and TIM10 conf 10.
For CCCN(C(=O)COC(=O)COc1c(C)cccc1C)c1c(N)n(Cc2ccccc2)c(=O)[nH]c1=O the results were TIM10 inh 15, NALP3 yeast inh 7, tim10-1 inh 5 and tim23-1 inh 14.
Screening CC(=O)Nc1ccc(C(=O)OCc2ccc(Br)cc2)cc1 returned TIM10 inh 41*, PfHsp90 set2 -5, NALP3 yeast inh 29, tim10-1 inh 34, tim23-1 inh 46, NALP1 inh 16 and TIM10 conf 35*.
COc1ccc(CNC(=O)N[C@@H](CC(C)C)C(=O)O)cc1OC was read as TIM10 inh 8, PfHsp90 set2 14, NALP3 yeast inh 14, tim10-1 inh 11, tim23-1 inh -1 and NALP1 inh 9.
For S=C(Nc1ccc(Oc2ccccc2)cc1)NC1CCCCC1 the results were TIM10 inh 40*, PfHsp90 set2 -7, NALP3 yeast inh 27, tim10-1 inh 25, tim23-1 inh 7, NALP1 inh 21 and TIM10 conf 41*.
CCCC(=O)Nc1ccccc1Sc1ncnc2scc(-c3ccccc3)c12 was read as TIM10 inh 47*, PfHsp90 set2 -20, NALP3 yeast inh 16, tim10-1 inh 28, tim23-1 inh 47, NALP1 inh 20 and TIM10 conf 51*.
For Cc1ccc2nc(-c3cccc(N)c3)oc2c1 the results were TIM10 inh 6, PfHsp90 set2 -30, NALP3 yeast inh 11, tim10-1 inh -8, tim23-1 inh 6 and NALP1 inh 7.
CCn1c(=O)c(=O)[nH]c2cc(C(=O)N(C)Cc3ccc(OC)c(F)c3)ccc21 was read as TIM10 inh -2, PfHsp90 set2 -6, NALP3 yeast inh -1, tim10-1 inh -8, tim23-1 inh 2 and NALP1 inh 12.
Screening O=C(CSc1nnc(-c2ccncc2)o1)Nc1ccccc1C(F)(F)F returned TIM10 inh 3, PfHsp90 set2 -19, NALP3 yeast inh 6, tim10-1 inh 0, tim23-1 inh 4 and NALP1 inh -7.
Screening O=C(/C=C/c1cccc(Br)c1)NCC1CCCCC1 returned TIM10 inh 41*, PfHsp90 set2 -36, NALP3 yeast inh 17, tim10-1 inh 26, tim23-1 inh 22, NALP1 inh 35 and TIM10 conf 33*.
For Cc1cc(C)n(-c2nc3ccccc3nc2N2CCC(C)CC2)n1 the results were TIM10 inh 42*, NALP3 yeast inh 16, tim10-1 inh 25, tim23-1 inh 24, NALP1 inh 3 and TIM10 conf 18.
For CC(C)(C)N=C1NN=C(c2ccc(Cl)cc2)CS1 the results were TIM10 inh -3, PfHsp90 set2 5, NALP3 yeast inh 10, tim10-1 inh 17 and tim23-1 inh 9.
`CCOC(=O)Cc1csc(NC(=S)NC(=O)c2ccccc2Br)n1` gave TIM10 inh 42*, PfHsp90 set2 -9, NALP3 yeast inh -4, tim10-1 inh 34, tim23-1 inh 36, NALP1 inh 22 and TIM10 conf -7.
`Cc1ccc(C(=O)O/N=C(\c2ccccc2)c2ccncc2)cc1` gave TIM10 inh 25, PfHsp90 set2 5, NALP3 yeast inh 25, tim10-1 inh 28, tim23-1 inh 24 and NALP1 inh -4.
Screening O=C(NN=C1CCCC1)c1ccc(O)cc1 returned TIM10 inh -4, PfHsp90 set2 -4, NALP3 yeast inh 25, tim10-1 inh -2, tim23-1 inh 0 and NALP1 inh 0.
`CCC1CCc2sc(C(=O)N3CCCN(C)CC3)cc2C1` (stereo not given) gave TIM10 inh 9, PfHsp90 set2 7, NALP3 yeast inh 15, tim10-1 inh 26, tim23-1 inh -7 and NALP1 inh 16.
For CN(Cc1cnn(Cc2ccccc2)c1)C(=O)c1cccc(S(=O)(=O)N2CCOCC2)c1 the results were TIM10 inh 11, NALP3 yeast inh 3, tim10-1 inh -3 and tim23-1 inh -10.
`COc1ccc(C(=O)c2ccc(OC)c3cccc(O)c23)cc1OC` gave TIM10 inh 44*, PfHsp90 set2 -24, NALP3 yeast inh 24, tim10-1 inh 31, tim23-1 inh 36, NALP1 inh 22 and TIM10 conf 27.
Screening CCN1CCN(C(CNS(=O)(=O)c2ccc(F)cc2)c2cccnc2)CC1 (stereo not given) returned TIM10 inh -5, PfHsp90 set2 -12, NALP3 yeast inh 11, tim10-1 inh -21, tim23-1 inh -15 and NALP1 inh -4.
Screening Cc1ccc(NC(=O)COC(=O)Cc2cccs2)cc1S(=O)(=O)N1CCOCC1 returned TIM10 inh 97*, PfHsp90 set2 -1, NALP3 yeast inh 11, tim10-1 inh 1, tim23-1 inh 9, NALP1 inh 18 and TIM10 conf -6.
For CCNc1nc(N)c(C(=O)c2ccc(Cl)s2)s1 the results were TIM10 inh 44*, PfHsp90 set2 -1, NALP3 yeast inh 30, tim10-1 inh 33, tim23-1 inh 21, NALP1 inh 10 and TIM10 conf 41*.
Screening CCN(Cc1ccc(OC)c(F)c1)C(=O)/C=C/c1ccc(S(=O)(=O)N2CCOCC2)cc1 returned TIM10 inh 17, NALP3 yeast inh 13, tim10-1 inh 24 and tim23-1 inh 26.
For COc1ccc(-c2cn3c(C)c(C(=O)N4CCN(c5ccccc5)CC4)sc3n2)cc1 the results were PfHsp90 set2 15.

Screening results: PubChem BioAssay, several laboratories
